ADAM17 inh = inhibits human ADAM17; inhibition, % at 6.95 µM; AID 720648; 0.83% of 370,000 active; P78536; recombinant ADAM17, EDANS/DABCYL FRET peptide cleavage;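 active = inhibition above the mean of compounds lying between control limits plus 3 SD, set per campaign, cut at about 8.5% in these data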
aDG glyco act = increases alpha dystroglycan glycosylation; Pro5-aDG cells, alpha-DG glycosylation AlphaScreen (IIH6); 0% Pro5, 100% B10-LARGE cell signal; activation, % at 10 µM; 0.22% of 360,000 active;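 active = activation of at least 8% versus controls, or a plate z-score of at least 8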;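 note: Pro5 are CHO cells carrying HIG-tagged alpha-DG that lacks glycosylation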
NR3A LBD binder = modulates the human NR3A ligand-binding domain | NR3A LBD differential scanning fluorimetry, Tm shift; 0% = protein alone, 100% = glycine-bound protein | Tm shift relative to glycine control, % at 25 µM | 2.5% of 340,000 active | AID 1259313;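 active = melting temperature shift of at least 10% of the positive control shift, at one fixed dose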
ADAM10 inh = inhibits human ADAM10 | O14672 | recombinant ADAM10, EDANS/DABCYL FRET peptide cleavage, 3 h | inhibition, % at 7 µM | 0.62% of 370,000 active;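 active = inhibition above a per-campaign cutoff equal to the mean of compounds falling between control-based bounds plus 3 SD, cut at about 20% in these data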
FAS TE block = FAS thioesterase (human) inhibition; recombinant FAS-TE, OMFH fluorogenic substrate, fluorescence endpoint; inhibition, % at 15 µM; 0.67% of 360,000 active;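 active = compounds whose normalised, plate-corrected inhibition of enzyme fluorescence in the single-dose primary screen is 50% or more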
Large screens that a line does not name were inactive. This is a sample that favours compounds with a hit; in the whole collection about 4% have one here.

CCN(C(=O)COC(=O)c1cc(S(=O)(=O)Nc2c(C)n(C)n(-c3ccccc3)c2=O)ccc1Cl)C1CCCCC1	none
Cc1ccc(Cl)cc1NC(=O)C1CCCCC1C(=O)O (configuration not stated)	none
COc1cc(Cl)ccc1OCc1cc(C(=O)N2C[C@H]3CC[C@H]2C3)no1	NR3A LBD binder 12.6
O=C1CC(N(Cc2ccc3c(c2)OCO3)C(=O)Nc2ccc(F)cc2)C(=O)N1c1ccccc1 (configuration not stated)	NR3A LBD binder 27
Nc1c(C(=O)Nc2ccccc2)c2nc3ccccc3nc2n1-c1ccc(O)cc1	NR3A LBD binder 21
CN1C(C(=O)NCc2ccco2)CC2Cn3c(nc4cc5ccccc5cc43)C21 (configuration not stated)	NR3A LBD binder 10
Cc1cc(C2(c3cc(C)c(NC(=O)CN4CCOCC4)c(C)c3)CCCCC2)cc(C)c1NC(=O)CN1CCOCC1	none (no result: aDG glyco act, FAS TE block)
CCOC(=O)C1CCN(C(=O)c2ccc3c(Cl)c4c(nc3c2)CCCC4)CC1	none
O=C(Nc1cccc(NC(=O)c2cccs2)c1)c1ccc([N+](=O)[O-])o1	none
O=C(Nc1csnn1)c1csnn1	NR3A LBD binder 15
Cc1cc(C)c2c(=O)n(CC(=O)NCCCN3CCOCC3)sc2n1	NR3A LBD binder 19 (no result: ADAM17 inh, ADAM10 inh)
Cc1ccc2nc(-c3ccc(NC(=O)c4ccco4)cc3)[nH]c2c1	NR3A LBD binder 31 (no result: ADAM17 inh, ADAM10 inh)
Cc1c(NC(=O)OCCNC(=O)COc2ccc(Cl)cc2Cl)sc(=S)n1C	none
Cc1ccc(CNC(=O)c2ccc(N3CCCC3=O)cc2)cc1	none
O=C(/C=C/c1ccc([N+](=O)[O-])cc1)NCc1ccc2c(c1)OCO2	none
CC(C)=CCC/C(C)=C/Cc1c(O)ccc(C(=O)/C=C/c2ccc(O)cc2)c1O	NR3A LBD binder 29.0
CCCn1c(N)c(Br)c(=O)[nH]c1=O	none
CC1(C)CC(=O)c2cc(C(=O)NCc3ccco3)c(=O)n(-c3ccc(Cl)cc3)c2C1	none
COc1cccc(C(=O)Nc2cccc(NC(=O)c3cccs3)c2)c1	NR3A LBD binder 17
CC(=O)Nc1cccc(NC(=O)c2cc(Cl)ccc2Cl)c1	none
Cc1cccc(N=C2NC(=O)/C(=C/c3cccn3C)S2)c1	none
CCCN1C(=O)/C(=C\c2ccncc2)SC1=Nc1ccccc1	none
O=C(O)COc1ccccc1/C=N/Nc1ccc(S(=O)(=O)Nc2ccc(Cl)cc2)cc1[N+](=O)[O-]	NR3A LBD binder 10
COC(=O)c1ccc2c(c1)N(C)S(=O)(=O)c1cnc(SCC(=O)C(C)(C)C)nc1-2	NR3A LBD binder 10.9
COc1cccc(C(=O)N2CCC[C@@H]2C(=O)N2CCC[C@@H]2C(=O)NCc2ccccc2)c1	none (no result: aDG glyco act, NR3A LBD binder, FAS TE block)
N=C1/C(=C\c2ccc(-c3cc(Cl)cc(Cl)c3)o2)C(=O)N=C2SC=C(c3ccccc3)N12	NR3A LBD binder 23.5
O=C(N/N=C/c1cc(Br)cc([N+](=O)[O-])c1O)c1ccc(NC(=O)c2ccc(F)cc2)cc1	NR3A LBD binder 18
CNC(=O)COc1ncnc2sc(C)c(C)c12	NR3A LBD binder 14
Cc1cccc(N2C(=O)N3[C@H](c4ccc(Cl)cc4)[C@@H]4C(=O)N(C5CCCCC5)C(=O)[C@@H]4[C@]3(Cc3ccc(Cl)cc3)C2=O)c1	NR3A LBD binder 21, FAS TE block 94 (no result: ADAM17 inh, ADAM10 inh)
Cc1ccc(OCC(=O)Nc2ccc(NC(=O)c3ccco3)cc2)c(C)c1	NR3A LBD binder 29
COc1cccc(C(=O)Nc2cccc(C(=O)NCC(C)C)c2)c1	NR3A LBD binder 13
CN1CCN(C2CC(=O)N(CCc3ccccc3)C2=O)CC1 (configuration not stated)	none
O=[N+]([O-])c1ccc(/C=N/Nc2nc3ccccc3o2)cc1	none
COC(=O)c1ccc(Oc2nc(Nc3ccccc3)nc(N(C)C)n2)cc1	none
Nc1n[nH]c(C2CC2)c1N=Nc1ccc(Cl)c(Cl)c1	NR3A LBD binder 33
O=C(CCc1nc2ccccc2c(=O)[nH]1)N1CCCc2ccccc21	none
CC(=O)c1c(C)oc2ccc(NS(=O)(=O)c3cccs3)cc12	NR3A LBD binder 17
